A selection: hits, their analogues and other compounds. The true share with any hit is near 3.4%.
GPR151 ag: activates the human receptor GPR151; actives 1% (n = 650,000); activation, % at 11.2 µM; PathHunter beta-arrestin GPR151 cells, luminescence; in the data active = activation above about 4.9%;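 note: 0% = median of compound wells and 100% = cells with positive control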
MITF inh: inhibitors of human MITF | O75030 | AlphaScreen MITF homodimerization, bead proximity signal | AID 1259374 | inhibition, % at 2.6 µM | actives 0.91% (n = 650,000); in the data active = inhibition above about 50%;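 note: 0% = vehicle wells with protein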
Target sequence (O75030 whole entry, looked up): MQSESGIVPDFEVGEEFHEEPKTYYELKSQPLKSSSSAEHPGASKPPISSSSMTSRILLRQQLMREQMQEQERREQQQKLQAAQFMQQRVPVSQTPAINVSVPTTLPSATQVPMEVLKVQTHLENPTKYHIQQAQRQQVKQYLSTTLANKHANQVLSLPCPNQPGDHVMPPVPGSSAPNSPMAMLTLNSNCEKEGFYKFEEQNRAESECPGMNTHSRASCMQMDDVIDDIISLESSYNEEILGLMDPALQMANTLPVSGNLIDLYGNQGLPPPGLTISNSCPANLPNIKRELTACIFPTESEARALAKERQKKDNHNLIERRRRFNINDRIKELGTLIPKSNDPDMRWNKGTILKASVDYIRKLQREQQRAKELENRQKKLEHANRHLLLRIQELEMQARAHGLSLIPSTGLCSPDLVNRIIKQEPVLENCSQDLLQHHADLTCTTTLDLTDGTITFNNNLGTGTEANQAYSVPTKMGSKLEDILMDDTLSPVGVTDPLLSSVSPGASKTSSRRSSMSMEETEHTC
TEAD-YAP inh: TEAD-YAP interaction inhibition. HEK-TIYL cells, TEAD-Gal4/YAP UAS-luciferase luminescence. inhibition, % at 9.12 µM. actives 1.4% (n = 640,000). AID 1259422; in the data active = inhibition above about 32%;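 note: 0% = median of test compound wells and 100% = reference inhibitor wells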
FBW7 activator: activators of human E3 ligase FBW7; AlphaScreen FBW7–phospho-cyclin E peptide binding, activator screen; AID 1259310; actives 0.13% (n = 650,000); normalized activity (activation), % at 26.1 µM; in the data active = normalized activity above about 1.9%;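 note: purified mutant Fbw7 with reduced substrate affinity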
Numbers without * were called inactive.

SMILES | GPR151 ag | MITF inh | TEAD-YAP inh | FBW7 activator
COc1ccc(N)cc1NC(=O)CN1CCCCC1 | 1.8 | -1.6 | -2.0 | 0.1
COc1ccccc1C(=O)O/N=C(\N)c1ccccn1 | -7.9 | 0.8 | 38.4* | 0.0
c1ccc(OCCOCCN2CCNCC2)cc1 | 0.6 | 35.8 | 3.3 | 0.0
COc1ccc(Br)cc1CN1CCN(Cc2c[nH]c3ccccc23)CC1 | 1.2 | 30.2 | 13.2 | 0.0
CC(=O)NC(=Nc1nc2ccccc2o1)NC(C)=O | -0.3 | 6.1 | -40.1 | 0.0
O=C(/C=C/c1ccc(Cl)cc1)Nc1ccc(CN2CCOCC2)cc1 | 0.0 | -1.0 | 40.8* | 0.0
NS(=O)(=O)c1ccc(N/C=C/C(=O)c2ccncc2)cc1 | -1.7 | 15.5 | -4.1 | 0.4
COc1cc(CNc2ccnc3c(-c4cccc(F)c4)cnn23)cc(OC)c1OC | 0.9 | 8.8 | 4.0 | 1.9*
Cc1ccc(-c2n[nH]c(=O)c3ccccc23)cc1S(=O)(=O)Nc1ccc2c(c1)OCO2 | -1.0 | 9.9 | 0.6 | 0.0
CC1CCN(S(=O)(=O)c2cccc(C(=O)Nc3ccccc3C(=O)Nc3ccccc3)c2)CC1 | -1.4 | -13.0 | -1.0 | 0.1
COc1ccccc1OCC(=O)NCC(c1ccsc1)N1CCCC1 (stereo not drawn) | 2.1 | 9.7 | 1.6 | 0.1
CCN(CC)C(=O)C1CCCN(c2nc(NCCCN3CCCC3=O)c3ncn(-c4ccccc4)c3n2)C1 (stereo not drawn) | 2.6 | 7.6 | 35.9* | -0.1
COc1ccc(N2C(=O)/C(=C\c3ccc([N+](=O)[O-])s3)C(=O)NC2=S)cc1 | -1.1 | 58.8* | -4.1 | 0.1
CCOC(=O)CCN(Cc1ccccc1F)S(=O)(=O)c1ccc(Br)cc1 | -1.0 | 14.8 | -8.0 | 0.2
CCOC(=O)c1c(NC(=O)Cc2ccccc2)sc2c1CCN(C(=O)OCC)C2 | 0.4 | -4.0 | 1.8 | 5.2*
CCN(CC)S(=O)(=O)c1ccc(NC(=O)c2nc(-c3ccncc3)no2)cc1 | -0.7 | 7.2 | -2.3 | 0.0
Nc1c(C(=O)N2CCOCC2)sc2nc3c(cc12)CCCCC3 | -9.0 | 0.2 | 86.8* | 0.1
CCCn1cc(-c2ccc(Nc3nccc(-c4cncc(N5CCOCC5)c4)n3)cc2)cn1 | 1.0 | 7.3 | 46.8* | 0.2
Nc1c(C(=O)N2CCOCC2)sc2nc3c(cc12)CCCC3 | -6.0 | 15.5 | 30.6 | 0.6
O=C(N/N=C/c1ccccc1O)C(=O)Nc1ccccn1 | -0.4 | 60.5* | -16.3 | -2.1
COc1cccc(/C=N/Nc2nc3ccccc3nc2C)c1O | -0.6 | -92.1 | 62.9* | 0.0
COc1ccc(-n2nc(C(=O)Nc3ccc(C(C)C)cc3)c3ccccc3c2=O)cc1 | -0.4 | 7.2 | 12.9 | 0.1
COc1cc(CNC2CCN(Cc3ccccc3)CC2)cc(OC)c1 | -0.4 | 6.4 | 9.5 | 0.0
CCc1ccc(C(=O)/C=C/Nc2cccc(O)c2)cc1 | 2.7 | -29.1 | 96.4* | -0.1
Cc1ccc(N=c2c([N+](=O)[O-])nn(-c3ccc4c(c3)OCCO4)n2O)c(Cl)c1 | 1.2 | -3.9 | 46.9* | -0.1
SMILES | GPR151 ag | MITF inh | TEAD-YAP inh | FBW7 activator
O=C(N=C1N=C2C=CC=CN2Cc2ccccc21)c1cccc(Br)c1 | -8.2 | -9.8 | -43.9 | -0.1
COc1ccccc1N1CCN(C(=O)CSc2nc3ccccc3c(=O)n2NC(=O)Cc2ccccc2)CC1 | 2.3 | 23.5 | 13.5 | 0.0
Cc1nc(C)n(-c2ccc(Nc3nccc(-c4cccc(-n5cncn5)c4)n3)cc2)n1 | -0.2 | 9.2 | 44.5* | 0.0
C(=N\Nc1nc2ccccc2o1)/c1c[nH]c2ccccc12 | 1.7 | 6.2 | -69.9 | -0.1
O=C(CCc1ccccc1)N1CC[C@@H]2[C@H](CCCN2C(=O)c2n[nH]c3c2CCCC3)C1 | -0.2 | 18.6 | 8.2 | 1.0
COc1ccc(CCNC(=O)c2ccc3c(c2)nc(SCc2ccc(Cl)cc2)n2c4ccccc4nc32)cc1OC | -0.7 | -13.4 | 8.5 | 0.1
CCOC(=O)c1c(C)n([O-])c2ccccc2[n+]1=O | 0.5 | 13.7 | 8.0 | 0.3
O=C(NCCc1ccccc1)c1ccc2cncc(-c3ccccc3)c2n1 | 0.1 | -12.6 | 47.3* | -0.1
C=CCNC(=O)c1c(SCC)nc2sccn2c1=O | -0.9 | -2.7 | 4.0 | 0.1
CC1CN(C2CCN(Cc3ccc(Br)cc3)CC2)CC(C)O1 (stereo not drawn) | 2.0 | 45.8 | 5.3 | -0.2
CC1=C(C(=O)Nc2ccc(C)cn2)C(c2cccs2)C2=C(CC(C)(C)CC2=O)N1 (stereo not drawn) | -0.3 | -4.9 | 57.7* | -0.1
CCOC(=O)c1c(N)sc(C(=O)Nc2ccc3c(c2)OCO3)c1C | -7.2 | 17.5 | 78.9* | 0.1
Cn1c(=O)oc2cc(S(=O)(=O)N3CCc4ccccc43)ccc21 | 0.1 | 8.9 | 49.5* | 0.0
CC1=C(C)/C(=N\S(=O)(=O)c2ccc(C)cc2)C=C(N(C)C)C1=O | 0.5 | 83.7* | 4.2 | -0.2
C=CCNC(=O)c1cc(-c2ccco2)on1 | 0.1 | 0.0 | -50.5 | -0.1
COc1ccc(NC(=O)N2CC=C(c3c[nH]c4ccccc34)CC2)cc1 | 0.2 | 2.1 | 51.0* | -0.1
N#CC1=C(SCc2ccccc2Cl)NC(=O)CC1c1cccc(Br)c1 (stereo not drawn) | -1.6 | 3.6 | -12.6 | 0.1
CCOC(=O)c1c(NC(=O)/C=C\C(=O)O)sc2c1CCC(CC)C2 (stereo not drawn) | -0.8 | -8.1 | 43.3* | 0.1
COc1ccc(C(NC(=O)C(C)C)c2ccc3cccnc3c2O)cc1OC (stereo not drawn) | 1.3 | 62.1* | 89.9* | -1.6
c1ccc(N=C2NN=C(c3ccccc3)CS2)cc1 | 0.9 | -6.8 | -35.9 | 0.0
N#CCCN(C(=O)CCl)c1ccccc1F | -1.6 | 13.2 | 46.2* | 0.0
O=C(O)c1ccc(/C=C2/NC(=O)N(c3ccc(Cl)cc3)C2=O)cc1 | 0.7 | -19.5 | -6.8 | -0.1
COc1ccc(-n2nc(C(=O)NCC(=O)N3CCCC3)c3ccccc3c2=O)cc1 | 0.3 | 7.4 | -2.3 | 0.1
CCC(=O)NC(c1ccccc1Cl)c1cc(Cl)c2cccnc2c1O (stereo not drawn) | 0.2 | 0.8 | 50.3* | -0.3
Oc1c(Br)cc(Br)cc1/C=N/Nc1ccccn1 | -0.6 | 26.5 | 17.8 | 0.2
CCCNC(=O)c1cc(NCc2ccc3c(c2)OCO3)nc2ccccc12 | -0.1 | -3.6 | -1.4 | -0.1
COc1ccc(S(=O)(=O)N2c3ccccc3CC2C)cc1 (stereo not drawn) | 1.6 | -0.4 | 47.5* | -0.2
O=C(Oc1ccccc1NC1=NS(=O)(=O)c2ccccc21)c1ccccc1Cl | 1.9 | 12.8 | 60.0* | 0.0
